# Rows were chosen to be rich in hits. Some 11% of all compounds tested hit in one or more screens of this group.
# HCV inh – blocks hepatitis C virus; Huh7.5.1 HCVcc-Cre infection, luciferase reporter, 44 h; Potency, µM (titrated, usually from 41.8 µM), hits mostly inhibitors; hit rate 3.4% among 340,000; AID 651820
#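 Infectious HCV cell culture screen: compound-treated cells (1,000/well, pre-plated 4 h) are infected with HCVcc-Cre at roughly 0.5 moi and grown 44 h. Infection is quantified by luciferase signal after 15 min substrate incubation at room temperature.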
# Pf growth 48h – P. falciparum growth inhibition at 48 hours (one generation) | hit rate 5.9% among 310,000 | AID 504832 | P. falciparum luciferase growth in erythrocytes, 48 h | Potency, µM (series often up to 28.7 µM), usual class: inhibitors
#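 Erythrocytes infected with P. falciparum carrying an integrated firefly luciferase reporter (2% hematocrit, 0.1% parasitemia final) were exposed to compounds in RPMI 1640 with 0.5% Albumax at 37 C, 5% CO2. Growth inhibition was scored as reduced luminescence.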
# AMA1-RON2 inh – disrupts binding of P. falciparum AMA1 to RON2; AlphaScreen AMA1-biotinylated RON2 peptide binding; Potency, µM (doses to about 58.2 µM), actives largely listed as inhibitors; hit rate 0.2% among 360,000; AID 720542; also: nearly all actives have a fitted effect of over 45% in size
#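 AMA1 (3D7) with his tag at 25 nM final met compounds first, then biotinylated RON2 peptide at 25 nM; detection used donor plus acceptor beads, 10 µg/mL apiece, read by AlphaScreen after 30 min at room temperature.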
# AmpC inh detg – inhibitors of E. coli AmpC beta-lactamase with detergent | AmpC hydrolysis of nitrocefin, absorbance 480 nm, 0.01% Triton | Potency, µM (highest dose often 114 µM), usual class: inhibitors | AID 485294 | P00811 | hit rate 0.041% among 370,000; also: nearly all actives have a fitted effect of over 25% in size
# Target sequence (P00811 whole entry, looked up): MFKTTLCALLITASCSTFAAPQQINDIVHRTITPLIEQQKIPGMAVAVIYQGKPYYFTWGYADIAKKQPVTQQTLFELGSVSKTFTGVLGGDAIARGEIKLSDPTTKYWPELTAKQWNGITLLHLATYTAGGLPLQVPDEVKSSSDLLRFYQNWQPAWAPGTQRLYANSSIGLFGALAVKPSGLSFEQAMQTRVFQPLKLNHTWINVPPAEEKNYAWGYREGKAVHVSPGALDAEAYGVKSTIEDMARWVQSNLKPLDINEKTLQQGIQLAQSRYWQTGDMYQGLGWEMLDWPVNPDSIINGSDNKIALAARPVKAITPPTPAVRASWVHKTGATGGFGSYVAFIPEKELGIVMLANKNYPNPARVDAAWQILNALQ
#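 AmpC (5.3 nM in the dispensed reagent) in 20 mM phosphate pH 7.0 with 0.01% (detergent screen) or 0.0001% Triton X-100 was preincubated with compounds for 15 min at room temperature. Nitrocefin was then added from an 800 uM solution, and hydrolysis was followed at 480 nm.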
# Pf growth 96h – inhibits malaria parasite growth, 96 h; hit rate 6.9% among 320,000; P. falciparum luciferase reporter growth, 96 h; AID 504834; Potency, µM (doses to about 28.7 µM), most hits filed as inhibitors
#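 Two-generation exposure (96 h) targets delayed-death phenotype. Reporter parasites carrying integrated firefly luciferase, in red cells at 2% hematocrit and 0.05% parasitemia final, kept at 37 C, 5% CO2; luminescence loss indicates inhibition.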
# AmpC no deterg – blocks E. coli AmpC beta-lactamase in detergent-free assay; Potency, µM (doses to about 57.1 µM), actives largely listed as inhibitors; AmpC nitrocefin hydrolysis, absorbance 480 nm, 0.0001% Triton; hit rate 0.52% among 330,000; also: nearly all actives have a fitted effect of over 20% in size
#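 20 mM phosphate pH 7.0 + 0.01% (detergent screen) or 0.0001% Triton X-100; 5.3 nM AmpC reagent; cpd preinc 15 min RT; nitrocefin (800 uM stock) to start; A480 q20 s × 4 min; Activity was normalised to no-enzyme and no-compound control wells.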
# Hits are given with their value; - = inactive; ? = inconclusive; . = not tested or not shown; [ ] = dose if it differs, or a comment. Calls follow the shape of the dose curve; as a rule, active = well fitted curve in the direction sought with a large enough effect; inconclusive = small, poorly fitted or top-dose-only effect, or another doubt; inactive = no such curve, though single readings can be large; an effect the other way counts as inactive or inconclusive.
SMILES,HCV inh,Pf growth 48h,AMA1-RON2 inh,AmpC inh detg,Pf growth 96h,AmpC no deterg
Cc1ccccc1C1=NCC(=O)N(CC(=O)N2CCCCC2)c2sc(C)c(C)c21,-,?,-,-,13.1µM,?
CCN(c1ccccc1)c1nnc(NC(=O)Nc2ccc(Br)cc2)s1,.,.,.,-,.,.
CSc1cccc(NC(=O)C2CCN(c3ncnc4c3nc3n4CCCCC3)CC2)c1,.,.,.,-,.,.
CCc1ccc(S(=O)(=O)c2cn(C)c3cc(F)c(F)cc3c2=O)cc1,.,.,.,-,.,.
Cc1c(CNC(C)CCc2ccccc2)c(C(=O)O)c(C)n1Cc1ccc(F)cc1Cl (configuration not stated),.,.,.,-,.,.
Cc1cccc(C(=O)Nc2ccc(C(=O)N3CCCCC3C)cc2)c1 (configuration not stated),.,?,-,-,-,-
COc1ccc(OC)c(CN2CCN(C(=O)[C@@H](NC(=O)c3cccc(C)c3)C(C)C)CC2)c1,?,10µM,-[11.6 µM],?,?,-
COC(=O)C1=C(c2ccc(F)cc2OCc2ccccc2)C[C@@H]2CC[C@H]1N2C(=O)NCC1CC1,-,10µM,-,-,?,-
CC(/C=C1\SC(=O)N(CCCC(=O)O)C1=O)=C\c1ccccc1,-,?,-,-,5.86µM,-
Cc1cc(-c2csc(NC(=O)C3=COCCO3)n2)c(C)n1C,-,?,-,-,?,-
CCOC(=O)C1CCN(S(=O)(=O)c2ccc3[nH]c(=O)c(=O)[nH]c3c2)CC1,-,-,-,-,-,-
O=c1cc(O)c2ccccc2n1Cc1ccccc1F,-,-,-,-,-,-
O=C1NC(c2ccccc2)=C(c2nc3ccccc3s2)C(c2ccccc2)N1 (configuration not stated),?,?,-,?,8.28µM,-
O=C(O)c1cc(=O)c2c(OCC(O)COc3cccc4oc(C(=O)O)cc(=O)c34)cccc2o1,?,-,-,-,-,-
CCOc1ccc(NC(=O)/C=C/c2ccccc2)c([N+](=O)[O-])c1,?,9.28µM,-[2.32 µM],-,8.28µM,-
Cc1cc2cc(CNC(=O)Nc3cccc(Cl)c3)ccc2n1C,-,-,-,?,-,-
CCC/C(O)=C1\C(=O)CC(c2ccccc2)CC1=NCCc1c(C)[nH]c2ccccc12 (configuration not stated),?,2.6µM,-,-,?,-
O=S(=O)(c1ccccc1)c1nnn2c1nc(NC1CCN(Cc3ccccc3)CC1)c1cc(Cl)ccc12,?,0.66µM,-,-,-,-
COc1ccc(-n2c(SC3CCOC3=O)nc3ccccc32)cc1 (configuration not stated),-,-,-,?,?,-
CN(CC1COc2ccccc2O1)c1nc(-c2cccnc2)nc2ccccc12 (configuration not stated),11µM,?,-,?,?,-
CCOc1cc(/C=N/NC(N)=O)cc(Br)c1OCC(=O)Nc1cccc2ccccc12,18µM,.,-,-,?,-
CCn1nnc(NC(=O)c2ccc(C(C)(C)C)cc2)n1,-,2.9µM,-,-,-[5.75 µM],-
COc1ccc2c3n(nc2c1)CCN=C3c1cc(Cl)c(N)c(Cl)c1,?,13.1µM,-,-,?,-
COc1ccc(S(=O)(=O)N2CCC(C(=O)NCc3ccncc3)CC2)cc1Cl,-,-,-,-,1.85µM,-
CCn1nc(C)c(C(=O)Nc2cc(Oc3cc(C)cc(C)c3)cc([N+](=O)[O-])c2)c1C,?,?,-,?,12µM,-
SMILES,HCV inh,Pf growth 48h,AMA1-RON2 inh,AmpC inh detg,Pf growth 96h,AmpC no deterg
O=c1c2ccccc2ncn1-c1ccc2c(c1)OCCO2,-,-,-,-,-,-
CN1CCN(C(CNC(=O)C(=O)Nc2ccccc2C#N)c2ccc3c(c2)OCO3)CC1 (configuration not stated),.,.,.,-,.,.
COc1ccccc1-n1cnc2cc(C(=O)N3CCOCC3)ccc21,-,-,-,-,9.3µM,-
Cc1c2ccccc2nc2ccccc12,-,.,-,.,.,.
Cc1ccc(CN2C(=O)C(C)Nc3ncnc(N4CCN(c5ccccn5)CC4)c32)cc1 (configuration not stated),?,12µM,-,-,12µM,-
CCOC(=O)c1ccc(NC(=O)CN(c2ccc(C)cc2)S(=O)(=O)c2c(C)noc2C)cc1,.,.,.,-,.,.
COC(=O)C1=C(c2ccc(OC(F)(F)F)cc2)C[C@@H]2CC[C@H]1N2C(=O)N1CCC(C)CC1,?,?,-,-,?,-
Cc1ccc(C)c(NC(=S)NCc2ccc3[nH]c4c(c3c2)CCCC4)c1,?,13µM,-,-,13µM,35µM
CCc1cccc(NC(=O)C2CCCN(c3ncnc4onc(-c5ccc(F)cc5)c34)C2)c1 (configuration not stated),.,.,.,-,.,.
O=C(Nc1ccc2c(c1)CN(Cc1ccc(CO)o1)CC2)c1ccc(C(F)(F)F)cc1,11µM,?,-,-,-,-
CN(C)S(=O)(=O)c1ccc(C(=O)NCc2ccc3[nH]c4c(c3c2)CCCC4)cc1,?,-,-,?,?,28µM
COC(=O)C1=C(c2ccc(F)cc2OCc2ccccc2)C[C@@H]2CC[C@H]1N2C(=O)NCc1ccco1,?,?,-,-,?,-
O=C1NC(c2ccc3c(c2)OCO3)Nc2ccccc21 (configuration not stated),-,-,-,-,?,-
CCN(CC)C(=O)Oc1cc2c(-c3cc4cccc(OC)c4o3)cc(=O)oc2cc1C,6.31µM,10.4µM,-,-,10.4µM,-
COc1ccc(-c2cc(-c3nnc(COC(=O)c4ccc(O)cc4)o3)c3ccccc3n2)cc1OC,?,9.28µM,-,-,?,-
Cc1ccc(NC(=O)c2ccc(Nc3ccccc3F)nc2)cc1,?,-,-,?,5.9µM,-
O=C(O)c1ccc2c(c1)C(=O)N([C@H](Cc1c3ccccc3cc3ccccc13)C(=O)O)C2=O,.,-,.,?,-,-
O=C(NCCCN1CCCC1)c1ccc2c(Cl)c3c(nc2c1)CCCC3,11µM,-,-,-,-,-
Cn1cc(C[C@H](C(=O)O)N2C(=O)c3ccc(C(=O)O)cc3C2=O)c2ccccc21,.,?,.,?,?,-
CC(C)C1CC(CCNCc2ccc3c(c2)OCO3)(c2ccccc2)CCO1 (configuration not stated),-,?,-,-,?,-
CCN(CC)c1ccc2c(C)c(Cl)c(=O)oc2c1,-,-,-,-,?,-
CCn1cc(C(=O)N2CCN(c3cccc(Cl)c3)CC2)c(=O)c2cc(S(=O)(=O)N3CCC(C)CC3)ccc21,.,.,.,-,.,.
O=C(Cn1cc2c(n1)CCCCC2)Nc1c(F)c(F)cc(F)c1F,-,.,-,?,15µM,-
CC1CN(C(=O)c2cc3cc(Br)ccc3[nH]2)CC(C)O1 (configuration not stated),-,12µM,-,-,?,-
Cc1c(C(=O)N2CC(C)OC(C)C2)[nH]c2ccc(Br)cc12 (configuration not stated),-,?,-,-,13µM,-
CCOC(=O)c1c(C)[nH]c(C)c1S(=O)(=O)N1CCCC(C(=O)N2CCN(c3cccc(Cl)c3)CC2)C1 (configuration not stated),.,.,.,-,.,.
COc1cc(OC)c(NC(=O)CN(C)S(=O)(=O)c2ccc3c(c2)CCCC(=O)N3)cc1Cl,.,.,.,-,.,.
COc1ccc(OC)c(CN2CCN(C(=O)COc3cccc(C)c3)CC2)c1,-,-,?,-,-,-

# Compound activity: PubChem, National Center for Advancing Translational Sciences (NCATS)
